# Bioassay records as filed in PubChem.
# Only some compounds are listed: those with a hit (about 2.5% of all), similar ones and a draw of the others.
# PKA-R1A activ: PKA-R1A complex activation; P00514+P68181; PKA-R1A dissociation, Cy5-IP20 fluorescence polarization; scaled: DMSO 0%, 113 µM cGMP 100%; activation, % at 11.4 µM; 340,000 tested, 0.083% active;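 active = percent activation above the mean of all tested compounds plus 3 SD, cut at about 19% in these data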;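 note: higher means more PKAc released from R1A so a rise in polarization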
# CHT inh: human CHT choline transport inhibition. CHT-expressing cells, membrane potential dye, choline response; hits give low values. B-score at 10 µM. 310,000 tested, 0.86% active. Q9GZV3. AID 488975;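 active = B-score over 3 SD under the library average, and starting fluorescence ratio not unusually high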;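 note: choline stimulus applied at its EC90 after an EC20 pre-addition; B-score computed on integrated fluorescence ratio after choline addition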
# ANO1 activ: activates or potentiates the mouse TMEM16A chloride channel; HEK293 TMEM16A/YFP-H148Q/I152L, iodide quench fluorescence; hits give low values; B-score at 10 µM; 340,000 tested, 0.3% active;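 active = fluorescence-ratio B-score plate-corrected deviation score at least 3 library SD below zero, with starting fluorescence score within 5 deviations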;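 note: channel opened by trigger with iodide after compound preincubation; score built on the fluorescence ratio of max minus min over baseline; more negative score means more quench and so TMEM16A activation or potentiation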
# CHT PAM: allosterically activates the human high affinity choline transporter | 310,000 tested, 0.49% active | Q9GZV3 | CHT-expressing cells, membrane potential dye, choline EC20; hits give high values; LV-AA mutant CHT in HEK293 cells | B-score at 10 µM;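 active = initial fluorescence not abnormally high and integrated response B-score, plate-corrected, over 3 SD above library mean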
# ANO1 block: blocks the mouse calcium-activated chloride channel TMEM16A | HEK293 TMEM16A/YFP iodide influx fluorescence, ionomycin | normalized B-score (activity score, 25-100; higher = stronger inhibition) at 10 µM | 310,000 tested, 1.2% active | AID 588511;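 active = ratio plate-corrected score three or more library SD toward inhibition, starting fluorescence score within five deviations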;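 note: score derived from kinetic fluorescence span divided by baseline fluorescence per well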
# PKA-R2B act: PKA-R2B complex activation. PKA-R2B holoenzyme dissociation, Cy5-IP20 fluorescence polarization; R2B truncated from residue 108, S112A mutant; 0% DMSO only, 100% 113 µM cGMP. activation, % at 11.4 µM. 340,000 tested, 0.079% active. AID 504700;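 active = activation above a cutoff set at the mean over all compounds plus 3 SD, cut at about 18% in these data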;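 note: higher means more holoenzyme dissociation and a rise in polarization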
# Target sequence (P31323 whole entry, looked up, other chains not shown, the tested form may be a part): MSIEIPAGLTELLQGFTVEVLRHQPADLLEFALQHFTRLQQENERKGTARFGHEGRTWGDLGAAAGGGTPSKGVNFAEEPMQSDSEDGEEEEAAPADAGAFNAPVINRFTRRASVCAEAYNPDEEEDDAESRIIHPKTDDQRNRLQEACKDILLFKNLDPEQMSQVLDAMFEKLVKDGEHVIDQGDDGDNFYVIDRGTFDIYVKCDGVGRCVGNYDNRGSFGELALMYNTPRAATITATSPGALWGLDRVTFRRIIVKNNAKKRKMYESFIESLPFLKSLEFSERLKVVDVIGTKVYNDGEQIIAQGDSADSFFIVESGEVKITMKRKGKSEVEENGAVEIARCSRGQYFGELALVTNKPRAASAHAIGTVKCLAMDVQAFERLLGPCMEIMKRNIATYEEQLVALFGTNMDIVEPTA
# Active calls of the source: *; i = inactive; · = not tested or not shown.
SMILES,PKA-R1A activ,CHT inh,ANO1 activ,CHT PAM,ANO1 block,PKA-R2B act
COc1ccc(CCCC(=O)NCCc2ccccc2)cc1,3.4,i,i,i,i,-2.0
COc1ccccc1N(CC(=O)NCCSCc1ccccc1)S(=O)(=O)c1ccc(C)cc1,-3.0,i,i,i,25*,10.9
S=C(NCCC(c1ccccc1)c1ccccc1)Nc1ccc(Cl)cc1,0.3,i,i,i,100*,-1.2
Cc1cccc2sc(NNC(=O)c3ccc(S(=O)(=O)N4CCCC(C)C4)cc3)nc12 (centres undefined),1.1,i,i,i,25*,-4.9
COc1ccc(C(C[N+](=O)[O-])c2c(C)[nH]n(-c3ccccc3)c2=O)cc1 (centres undefined),-9.7,i,i,i,i,7.5
Nc1ncnc2c1nc(N1CCCCC1)n2[C@@H]1O[C@H](CO)[C@@H](O)[C@H]1O,-10.1,·,i,·,·,-1.1
COCCCNC(=O)CCNS(=O)(=O)c1ccc(C)cc1,0.2,i,i,i,25*,-6.5
CC(=O)NC1=NC(=O)/C(=C/c2cc(C)n(-c3ccc(NC(C)=O)cc3)c2C)S1,-2.5,i,i,i,i,-2.7
COc1ccc(NC(=O)CSc2nnc(C)n2N)cc1S(=O)(=O)N1CCCCC1,6.4,·,i,·,·,-5.1
COc1ccc(Nc2ccnc(Nc3ccc(OC)cc3)n2)cc1,-16.0,i,i,i,i,-10.1
COc1ccc(CCNC(=O)c2cc(C)oc2C)cc1,-0.1,i,i,i,i,-11.7
CCOC(=O)c1ccc(NC(=O)c2cccc(S(=O)(=O)N3CCOCC3)c2)cc1,-10.7,i,i,i,100*,-3.2
Nc1ccc(/C=C/C(=O)c2cccs2)cc1,-6.2,i,-5.74*,i,i,-3.7
O=C(NNc1ccccc1[N+](=O)[O-])Nc1ccc(Cl)c(Cl)c1,-4.5,i,i,i,i,-3.1
CCCc1cc(=O)oc2cc(C)cc(OCC(=O)NCc3ccncc3)c12,-2.3,i,i,i,i,-0.3
NC(N)=N/N=C/c1ccc(OCc2ccccc2Cl)cc1,-9.1,i,i,i,i,-11.5
COc1ccc(/C=C\c2cc(OC)c(OC)cc2CC[N+](C)(C)C)cc1OC,-1.9,i,i,10.1*,i,-4.8
CCCc1ccc(Oc2cn[nH]c2-c2ccc(O)c(C)c2O)cc1,-14.4,i,i,i,100*,-12.6
CC(C)C[C@H](NC(=O)[C@H](Cc1ccccc1)n1c(=O)[nH]c2ccccc2c1=O)C(=O)N1CCC(C(=O)O)CC1,7.7,i,-13.4*,i,i,1.2
Cc1ccc(Sc2cc(NCCCO)c([N+](=O)[O-])c3nonc23)cc1,2.9,i,i,i,i,0.2
COc1cc(/C=C/C(=O)OCC(=O)N2CC(C)OC(C)C2)ccc1OCC#N (centres undefined),-10.5,·,·,·,·,3.4
Cc1cccc(NC(=S)NCC(C)CSc2ccc(Cl)cc2)c1 (centres undefined),0.4,i,i,i,25*,-5.0
CCOc1ccccc1N(CC(=O)N1CCOCC1)S(=O)(=O)c1ccc(SC)cc1,-10.8,·,-9.79*,·,·,5.1
Cc1ccccc1CS(=O)(=O)c1nnc([C@H](Cc2ccccc2)NC(=O)OC(C)(C)C)o1,4.1,i,-5.21*,i,i,-16.9
CN(Cc1ccccc1)C(=O)CSc1n[nH]c(N)n1,-7.8,i,i,i,i,-1.9
SMILES,PKA-R1A activ,CHT inh,ANO1 activ,CHT PAM,ANO1 block,PKA-R2B act
CCOc1ccc(C(=O)NCC2CCN(CC3CCCCC3)CC2)cc1,5.5,·,i,·,·,16.7
O=C(CN1CCOCC1)Nc1ncc(Cc2cccc3ccccc23)s1,0.6,i,i,i,25*,-12.5
COc1ccc2c(ccc[n+]2[O-])c1,0.1,·,i,·,·,8.5
O=C(NC1CCCCC1)c1ccc(S(=O)(=O)c2ccccc2Cl)c([N+](=O)[O-])c1,·,i,·,i,i,·
CSc1ccccc1OCc1cc(C(=O)N2CCC(Oc3cccnc3)CC2)no1,-5.4,i,i,i,25*,-3.2
COc1ccc(CN2Cc3cccc4c3[C@@H](CC2=O)[C@H](O)[C@H](O)C4)cc1,8.2,·,-9.24*,·,·,-7.4
COc1ccc(N2CCN(C(=O)C(Cc3ccccc3)n3cccc3)CC2)cc1 (centres undefined),-7.2,i,-14.6*,i,i,3.7
Cc1ccc(Cl)cc1NC(=O)C1CCCN(S(C)(=O)=O)C1 (centres undefined),-3.9,i,i,i,i,-4.5
O=C(Cn1nc(-c2ccc(Cl)cc2)ccc1=O)NCC1CCCO1 (centres undefined),-4.3,i,-16.7*,i,i,3.6
CCc1ccc(/C=C2/SC(=S)N(CCC(=O)Nc3cccc(C(=O)O)c3)C2=O)cc1,-2.7,-5.93*,i,i,i,2.7
C[C@H](CO)N1C[C@H](C)[C@@H](CN(C)S(=O)(=O)c2ccc(F)cc2)Oc2ccc(NC(=O)C3CCCCC3)cc2C1=O,-1.8,·,i,·,·,-8.9
Fc1ccc(COc2ccc3ccccc3c2CNc2nn[nH]n2)cc1,-12.4,i,i,i,i,-8.5
CCOC(=O)C1CCN(S(=O)(=O)c2ccc(C(=O)OC)cc2)CC1,-1.2,i,-13.5*,i,i,3.7
O=C1CCc2cc(NS(=O)(=O)c3cc(F)ccc3F)cc3c2N1CC3,4.0,i,i,i,i,1.9
COc1ccc(CN(C)C(=O)CNC(=O)Cc2cccc3ccccc23)c(OC)c1OC,3.5,i,i,i,i,-5.3
CCOC(=O)c1cc([N+](=O)[O-])sc1NC(=O)c1ccc(S(=O)(=O)N2CC3(C)CC2CC(C)(C)C3)cc1 (centres undefined),-9.2,i,-25.6*,i,i,-0.3
COc1ccccc1CCC(=O)Nc1ccc(OC)c(S(=O)(=O)N2CCCCC2)c1,-5.2,·,i,·,·,5.5
CCCCOC(=O)Nc1ccccc1C(=O)OC,-3.5,i,-12.5*,i,i,-8.2
NC(CSC1(c2ccc(Cl)cc2)c2ccccc2-c2ccccc21)C(=O)O (centres undefined),7.0,·,i,·,·,-1.4
CCOC(=O)c1c(NC(=O)c2cc(C(C)C)on2)sc(C(C)=O)c1C,9.9,i,-11.9*,i,i,-4.0
O=C(COC(=O)C1CCCN1C(=O)c1cccs1)Nc1ccc2c(c1)OCO2 (centres undefined),3.9,i,-20.4*,i,i,0.8
